Screening results from PubChem.
CRFR2-BP antag = antagonists of CRF-BP/CRF-R2 complex, primary screen, cell-based, HEK293, calcium dye fluorescence, uHTS. CRF-induced calcium fluorescence. inhibition, % at 11.8 µM. 350,000 tested, 0.59% active;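 active = inhibition of the ligand-induced calcium signal above about 50% at the single tested concentration, limit read from the data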
NR3A LBD binder = binders of NR3A ligand-binding domain, primary screen, biophysical, differential scanning fluorimetry, uHTS. Glutamate receptor ionotropic, NMDA 3A (GRIN3A) ligand-binding domain. NR3A LBD differential scanning fluorimetry, Tm shift; 0% = protein alone, 100% = glycine-bound protein. Tm shift relative to glycine control, % at 25 µM. 340,000 tested, 2.5% active. AID 1259313, 2017;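 active = melting temperature shift of at least 10% of the positive control shift, at one fixed dose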
MPTP inh = mitochondrial permeability transition pore inhibitors, primary screen, biochemical, isolated mouse mitochondria, absorbance. Ca2+ swelling absorbance, 30 min. inhibition, % at 10 µM. 360,000 tested, 1.4% active;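 active = inhibition of 50% or more, scaled per plate between neutral and stimulator controls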
TMEM16A act = TMEM16A chloride channel activators or potentiators, primary screen, cell-based, HTS | 340,000 tested, 0.3% active | AID 623877, 2012 | HEK293 TMEM16A/YFP-H148Q/I152L, iodide quench fluorescence; hits give low values | B-score at 10 µM;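 active = fluorescence-ratio B-score plate-corrected deviation score at least 3 library SD below zero, with starting fluorescence score within 5 deviations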;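 also: channel opened by trigger with iodide after compound preincubation; score built on the fluorescence ratio of max minus min over baseline; more negative score means more quench and so TMEM16A activation or potentiation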
Target sequence (Q8BHY3 whole entry, looked up): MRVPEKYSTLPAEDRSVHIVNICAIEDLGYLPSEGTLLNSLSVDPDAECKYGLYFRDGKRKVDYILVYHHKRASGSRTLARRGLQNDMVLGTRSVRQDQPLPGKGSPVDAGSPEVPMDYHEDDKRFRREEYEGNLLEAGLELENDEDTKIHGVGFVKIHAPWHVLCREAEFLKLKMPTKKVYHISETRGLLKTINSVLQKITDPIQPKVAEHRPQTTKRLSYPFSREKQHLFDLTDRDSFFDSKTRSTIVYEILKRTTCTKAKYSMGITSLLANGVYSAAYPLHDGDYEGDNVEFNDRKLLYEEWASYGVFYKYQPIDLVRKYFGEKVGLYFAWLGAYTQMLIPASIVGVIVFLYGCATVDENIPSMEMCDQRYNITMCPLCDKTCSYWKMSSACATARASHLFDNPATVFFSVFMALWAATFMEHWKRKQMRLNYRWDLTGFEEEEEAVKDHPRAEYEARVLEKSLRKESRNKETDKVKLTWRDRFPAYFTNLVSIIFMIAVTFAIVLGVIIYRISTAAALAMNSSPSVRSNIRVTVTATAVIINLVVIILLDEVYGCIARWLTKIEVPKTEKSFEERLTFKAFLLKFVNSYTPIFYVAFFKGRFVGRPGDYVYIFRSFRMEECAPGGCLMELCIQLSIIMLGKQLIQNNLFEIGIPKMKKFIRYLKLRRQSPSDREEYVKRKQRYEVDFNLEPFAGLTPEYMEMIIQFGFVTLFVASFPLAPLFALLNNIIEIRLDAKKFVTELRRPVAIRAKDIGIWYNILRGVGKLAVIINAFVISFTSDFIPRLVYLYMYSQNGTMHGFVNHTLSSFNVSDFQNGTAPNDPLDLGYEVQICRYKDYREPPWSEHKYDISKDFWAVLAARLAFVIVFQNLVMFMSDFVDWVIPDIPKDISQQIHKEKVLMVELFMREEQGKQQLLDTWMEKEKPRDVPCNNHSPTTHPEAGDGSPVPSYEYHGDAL
ANO1 block = TMEM16A chloride channel inhibitors, primary screen, cell-based, HTS; Anoctamin-1 (Mus musculus), Q8BHY3; HEK293 TMEM16A/YFP iodide influx fluorescence, ionomycin; normalized B-score (activity score, 25-100; higher = stronger inhibition) at 10 µM; 310,000 tested, 1.2% active;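 active = ratio plate-corrected score three or more library SD toward inhibition, starting fluorescence score within five deviations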;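 also: score derived from kinetic fluorescence span divided by baseline fluorescence per well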
CRFR2-BP ag = agonists of CRF-BP/CRF-R2 complex, primary screen, cell-based, HEK293, calcium dye fluorescence, uHTS. calcium dye fluorescence (FLIPR); percent of saturating CRF peptide response. AID 588473, 2011. 350,000 tested, 0.46% active. activation, % at 13.2 µM;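 active = activation of at least 50%, plus an integration ratio under a set limit after plate pattern correction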
TMEM16A reconf = TMEM16A chloride channel inhibitors, confirmation, cell-based, re-confirmation; shares compounds with ANO1 block; HEK293 TMEM16A/YFP-H148Q, iodide quench fluorescence; ionomycin added to raise cell calcium; inhibition, % at 10 µM; 2,300 tested, 39% active;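 active = mean duplicate percent inhibition, scaled so buffer wells are 0 and the reference blocker 100, over three buffer SD above buffer mean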
TMEM16A Ca cntr = calcium mobilization in TMEM16A/YFP HEK293 cells, confirmation, counter-screen for TMEM16A inhibitor project; shares compounds with ANO1 block; Fluo4 calcium mobilization; 2,300 tested, 2% active; calcium response (% of ionomycin), % at 10 µM; AID 652231, 2013;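 active = duplicate-averaged calcium signal over 20% of the ionomycin maximum, relative to buffer baseline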;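 also: each well's signal is peak minus trough fluorescence divided by its pre-addition baseline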
Parental YFP cnt = iodide YFP quench changes in parental YFP-HEK293, counter-screen for TMEM16A inhibitor project, cell-based. ionomycin. YFP ratio F(max-min)/F0 at 10 µM. 2,300 tested, under 10 active. shares compounds with ANO1 block. AID 652233, 2013;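 active = yellow fluorescent protein signal ratio exceeding the buffer control mean by over 5 SD of those controls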;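 also: ratio is mean of duplicate wells from kinetic YFP trace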
ClC-1 inh = ClC-1 chloride channel inhibition, selectivity assay for TMEM16A inhibitor project, cell-based, voltage-dependent ClC-1 | shares compounds with ANO1 block | 2,300 tested, under 10 active | CHO ClC-1-YFP, iodide influx fluorescence quench; iodide control reads 0, buffer control 100 | ratio percent, % at 10 µM;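 active = duplicate-mean ratio percent above the mean of iodide-only control wells, which defines zero, plus 5 of their SD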;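 also: higher percent means stronger block of ClC-1 iodide influx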
A number is an active result; . = inactive; / = no result shown. This is a sample that favours compounds with a hit; in the whole collection about 5.1% have one here.

SMILES	CRFR2-BP antag	NR3A LBD binder	MPTP inh	TMEM16A act	ANO1 block	CRFR2-BP ag	TMEM16A reconf	TMEM16A Ca cntr	Parental YFP cnt	ClC-1 inh
Cc1ccc(NC(=O)CCC(=O)c2cccs2)c(Br)c1	.	.	.	.	.	.	/	/	/	/
O=C(COC(=O)C1=COCCO1)Nc1cc(C(F)(F)F)ccc1Cl	.	.	.	.	/	.	/	/	/	/
O=C(OCC(=O)N1CCCc2ccccc21)c1ccc(S(=O)(=O)C(F)F)cc1	.	.	.	.	.	.	/	/	/	/
O=c1oc(-c2ccccc2)nc2sc3c(c12)CCC3	.	.	.	.	.	.	/	/	/	/
CCn1cnc2scc(-c3ccccc3)c2c1=O	.	.	.	.	100	.	.	.	.	.
CC(OC(=O)CSc1ccccc1)C(=O)NC1CCCCC1C (configuration not stated)	.	.	.	.	/	.	/	/	/	/
CCCc1cc(C(=O)NCc2ccccc2)no1	.	.	.	.	100	.	.	.	.	.
CCNC(=O)CC1C(=O)N(c2ccc(F)cc2)C(=O)N1Cc1ccccn1 (configuration not stated)	.	.	.	.	100	.	.	.	.	.
Cc1ccc(-c2nc3ccc(C(=O)O)cc3nc2-c2ccc(C)cc2)cc1	.	.	.	.	25	.	.	.	.	.
N#CC1=C(N)NC(SCC(=O)c2ccc(Cl)cc2)=C(C#N)C12CCCC2	.	.	.	.	100	.	.	.	.	.
Cn1nc(C(F)(F)F)c(C#N)c1N1CCN(c2ccc(F)cc2)CC1	.	.	.	.	25	.	.	.	.	.
O=C(O)c1ccc(NC(=S)NC2CCCCC2)cc1	.	.	.	.	.	.	/	/	/	/
CCC(=O)N(CCC(c1ccco1)c1ccccc1OC)Cc1cccs1 (configuration not stated)	.	.	.	.	100	.	.	.	.	.
CSc1ncnc2c1ncn2CCCNCCc1ccccn1	.	/	.	/	/	.	/	/	/	/
CC1Cc2cc(S(=O)(=O)N3CCC(C(=O)N4CCN(c5ccccc5F)CC4)CC3)ccc2N1C(=O)C1CC1 (configuration not stated)	.	.	.	.	.	.	/	/	/	/
Cc1onc(-c2ccccc2)c1C(=O)OCC(=O)N(CC(C)C)c1c(N)n(Cc2ccccc2)c(=O)[nH]c1=O	.	.	.	.	.	.	/	/	/	/
S=C(NCCc1ccccc1)Nc1ccc(N2CCCCC2)cc1	.	.	.	/	.	.	.	.	.	.
CCCOc1ccc(C(=O)NNC(=S)NC(=O)c2ccco2)cc1	.	.	.	.	100	137.2	43.0%	62.0%	.	.
CC1CCc2sc(C(=O)NN=C3CCCC3)cc2C1 (configuration not stated)	.	/	.	/	/	.	/	/	/	/
COc1ccc(OCCC(=O)OCC(=O)NC(=O)NC(C)(C)C)cc1	.	.	.	.	.	.	.	.	.	.
O=C(COC(=O)C12CC3CC(CC(O)(C3)C1)C2)Nc1cccc(Br)c1	.	.	.	.	/	.	/	/	/	/
CC1CC(C)CN(S(=O)(=O)c2ccc3c(c2)NC(=O)C(C)C(=O)N3)C1 (configuration not stated)	.	.	.	.	.	.	/	/	/	/
CCN(c1cccc(C(F)(F)F)c1)S(=O)(=O)c1ccc2c(c1)CCN2C(C)=O	.	.	.	/	25	.	18%	.	.	.
CCOC(=O)c1c(NC(=O)CNCCO)sc(C)c1C	.	.	.	.	.	.	/	/	/	/
C#CCOCCOCCOCCNc1nc(N2CCN(C(=O)CCCCCCCCCCNC(=O)Cn3cc(CCCCCN)nn3)CC2)nc(N2CCN(C(=O)CCCCCCCCCCNC(=O)[C@@H]([C@H](C)O)n3cc(C)nn3)CC2)n1	.	.	.	.	.	.	/	/	/	/
SMILES	CRFR2-BP antag	NR3A LBD binder	MPTP inh	TMEM16A act	ANO1 block	CRFR2-BP ag	TMEM16A reconf	TMEM16A Ca cntr	Parental YFP cnt	ClC-1 inh
Nc1[nH]c(C(=O)c2ccccc2)c(-c2ccccc2Br)c1C(=O)c1ccccc1	/	/	.	/	/	/	/	/	/	/
O=C(/C=C/Nc1ccc(F)c(Cl)c1)c1ccco1	.	.	.	.	.	.	/	/	/	/
CCCCCOC(=O)C1C(c2ccccc2)C(C(=O)O)C1c1ccccc1 (configuration not stated)	.	10	.	.	25	.	.	.	.	.
COc1ccc(S(=O)(=O)NCc2cccs2)cc1	.	.	.	.	.	.	/	/	/	/
O=C(CS(=O)CC(=O)N(CC(=O)NC1CCCC1)C1CCCC1)Nc1ccc(F)cc1 (configuration not stated)	.	.	.	/	25	.	.	.	.	.
O=C(c1noc2c1CSc1ccccc1-2)N1CCN(c2ccc(Cl)cc2)CC1	.	.	.	.	25	.	.	.	.	.
CCOC(=O)N1CCN(C(=O)c2ccc3c(c2)sc2nc(-c4ccc(OC)cc4)cn23)CC1	.	.	.	.	.	.	/	/	/	/
CC1(C)C[C@@H]2C[C@@](C)(CN2C(=O)c2cc(COc3cccc(C(F)(F)F)c3)on2)C1	.	.	.	.	25	.	.	.	.	.
COc1cc(OC)c(NC(=S)Nc2cccc(C(C)=O)c2)cc1Cl	.	.	.	.	.	.	/	/	/	/
CCN1C(=O)[C@H]2[C@H]3CN=C(SCC(=O)c4ccccc4)N3[C@@](CC)(C(=O)OC)[C@H]2C1=O	.	.	.	/	/	.	/	/	/	/
Cc1cc(C)n(C(=O)c2ccc(S(=O)(=O)NCC3CCCO3)cc2)n1 (configuration not stated)	.	.	.	.	.	.	.	.	.	.
CCOC(=O)[C@H]1[C@H]2COc3ccc(Br)cc3[C@@H]2N2C(=O)CN(Cc3ccc(OC)cc3)C(=O)[C@@]12C	.	.	.	.	/	.	/	/	/	/
CCCOc1ccc(NC(=O)C2CC(=O)N3CCCN=C3S2)cc1 (configuration not stated)	.	.	.	.	25	.	.	.	.	.
